Where “and” joins values, the source holds several entries; their conditions need not be identical. Identical values can stand only once. Compounds without any hit were thinned out: in the full panel of roughly 83,000, 20% have a hit.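 In brief: 96-well plates, 48 h treatment, single concentration, percent growth endpoint.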 Values without a mark were called inactive. Calls of active or inactive are those of the source. Rule for the calls: active = growth percent below 10; inactive = the rest.
What follows are compounds tested on MOLT-4 leukemia (assay: NCI-60 one-dose screen, 48 h (100 = growth as untreated, 0 = no growth, -100 = all killed)). Settings: 10 µM unless noted.

Q: For `COc1cc(CO)cc2cc3ccccc3nc12`, which growth is on record?
A: 99.4%

Q: For `O=C(Cc1ccc(F)cc1)c1ccccc1`, which growth is on record?
A: 93.1%

Q: With `COc1cc(-c2[nH]ncc2Nc2ccc(Cl)cc2)cc(OC)c1OC` as the compound, how does the growth read?
A: 50.9%

Q: Which growth does the source give for `CC1(Cc2ccccc2)CC2=C(C(=O)O1)C(c1ccccc1)NC(=O)N2` (stereo unspecified) here?
A: 46.5%

Q: Which growth does the source give for `C=CCN1C=CC(=O)[C@H](O[Si](C)(C)C(C)(C)C)[C@@H]1/C=C/c1ccccc1` here?
A: -30.4% [100 µM] (active)

Q: For `Cc1ccc(-c2nc3nc(-c4ccc(Cl)cc4)nc(N4CCCNCC4)c3o2)cc1`, which growth is on record?
A: -71.2% (active)

Q: How did the growth turn out when `CC1=C2[C@@H](CC1)[C@]1(C)O[C@@](C3CC3)(C[C@H]1OC(=O)CO)[C@H]2OC(=O)/C=C/c1ccccc1` was run?
A: 77.6%

Q: With `CCN1CCN(C(=O)[C@]23CC[C@@H](C)[C@H](C)[C@@H]2C2=CC[C@@H]4[C@@]5(C)CCC(=O)C(C)(C)[C@@H]5CC[C@@]4(C)[C@]2(C)CC3)CC1` as the compound, how does the growth read?
A: -15.9% (active)

Q: How did the growth turn out when `CCCO/N=C/c1ccccn1` was run?
A: 124% and 102%

Q: Which growth does the source give for `CN(C)CCN1C(=O)c2c(c3c4ccccc4n4c3c3c2c2ccccc2n3C2CC(O)C(O)C4(C)O2)C1=O` (stereo unspecified) here?
A: 0.948% (active)

Q: With `CCOC(=O)c1c(-c2ccc(C)cc2)c(C#N)c(=O)n(-c2cccc(C(F)(F)F)c2)c1N` as the compound, how does the growth read?
A: 104%

Q: With `CCCCCCCCCCCCCCCC(=O)O[C@@H]1[C@@H](O)[C@@H](O)C([C@H](NC(=O)[C@@H]2C[C@@H](CCC)CN2C)[C@H](C)Cl)O[C@@H]1SC` (stereo partly specified) as the compound, how does the growth read?
A: 103%

Q: With `O=C1/C(=C/c2cn(-c3ccccc3)nc2-c2ccccc2)SC(=S)N1c1ccc(Cl)cc1` as the compound, how does the growth read?
A: 74.7%

Q: With `CN(C)CCCn1c2c(c3ccc(N4CCNCC4)cc3c1=O)C(=O)c1ccccc1-2` as the compound, how does the growth read?
A: -21.9% (active)

Q: With `CCOc1ccccc1NC(=O)c1cc2ccccc2cc1O` as the compound, how does the growth read?
A: 44.6%

Q: How did the growth turn out when `COc1ccc(C/C(C)=C(/c2ccc(OCCN3CCCCCC3)cc2)c2ccc(OC(=O)c3ccccc3)cc2)cc1` was run?
A: 77%
